ATXN viability – reduces viability in counter-screen for ATXN expression inhibitors; S2 cells (HEK-293 line with an ATXN2-luciferase reporter) viability, CellTiter-Fluor protease fluorescence, 24 h; Potency, µM (doses to about 56.7 µM), actives largely listed as cytotoxic; 400,000 tested, 0.49% active; AID 651635; note: nearly all actives have a fitted effect of over 40% in size
HepG2 tox – counter-screen for TGF-b inhibitors: cytotoxicity in HepG2 cells. HepG2 CAGA-GFP viability, ATP luminescence, 18 h. Potency, µM (doses to about 46.1 µM), for the others: at the top dose activity change, negative = cytotoxicity, usual class: cytotoxic. 410,000 tested, 0.76% active
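HepG2 CAGA-GFP cells (1000/well, DMEM with 1% FBS) received compound, then TGF-beta at 500 pg/mL final, and were incubated 18 hours at 37 degrees C. Viability was read by CellTiter-Glo luminescence. Media-only wells were set as complete cell-killing and DMSO as no toxicity.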
DT40 TDP1 CPT – growth inhibition of DT40 Tdp1-/-;hTDP1 cells with camptothecin (screen for TDP1 inhibitors); chicken DT40 Tdp1-/-;hTDP1 cells + 20 nM CPT, ATP luminescence, 48 h; Potency, µM (top dose mostly 46.2 µM), without a hit: at the highest dose activity change, negative = growth inhibition, usual class: inhibitors; 420,000 tested, 12% active; note: % is set by controls: 0 for no effect and ±100 for the full control effect; nearly all actives have a fitted effect of over 55% in size
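Chicken DT40 Tdp1-/- cells complemented with human TDP1, 400 cells/well, exposed to compounds plus 20 nM camptothecin for at least 48 h at 37 C; viability read as ATP content by CellTiter-Glo luminescence.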
DT40 TDP1 no CPT – qHTS for Inhibitors of human tyrosyl-DNA phosphodiesterase 1 (TDP1): qHTS in cells in absence of CPT; DT40 Tdp1-/- hTDP1 cells, no CPT, ATP luminescence, 48 h; Potency, µM (top dose mostly 46.2 µM), inactives show top-dose activity change, negative = growth inhibition, usual class: inhibitors; 420,000 tested, 15% active; AID 686978, 2013; note: % is set by controls: 0 for no effect and ±100 for the full control effect; nearly all actives have a fitted effect of over 55% in size
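DT40 Tdp1-/-;hTDP1 cells, no CPT (DMSO vehicle only), 400 cells/well; compounds pin-transferred; ≥48 hr, 37 °C; CellTiter-Glo 30 min RT dark, luminescence read.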
ATXN2 expr inh – inhibitors of ATXN2 expression; HEK-293 ATXN2-luciferase reporter, luminescence, 24 h; Potency, µM (titrated, usually from 57 µM), for the others: at the highest dose activity change, negative = inhibition, hits mostly inhibitors; 360,000 tested, 0.72% active; note: % is set by controls: 0 for no effect and ±100 for the full control effect; nearly all actives have a fitted effect of over 55% in size
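ATXN2-luciferase reporter cells (luciferase flanked by upstream and downstream ATXN2 gene portions) were treated 24 h at 37 °C with compounds at up to 57 uM. SteadyGlo luminescence gave expression; GF-AFC fluorescence gave viability.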
TGFb inhibitor – inhibitors of TGF-b signaling | HepG2 CAGA-GFP TGF-b/SMAD3 reporter, GFP fluorescence, 18 h; TGF-beta stimulated, 500 pg/mL final | Potency, µM (series often up to 46.1 µM), without a hit: at the highest dose activity, negative = inhibition, actives largely listed as inhibitors | 410,000 tested, 1.2% active | AID 588855; note: % is set by controls: 0 for no effect and ±100 for the full control effect; nearly all actives have a fitted effect of over 65% in size
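Cell-based qHTS in HEPG2 carrying a CAGA-GFP Smad reporter; compounds added before 500 pg/mL final TGF-beta, 18 h incubation at 37 degrees C, GFP fluorescence quantified per cell by imaging cytometry.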
An asterisk follows results filed as active; i = inactive; ? = inconclusive; / = no result given; [ ] = remark or other dose. In the library only some 17% were active in any assay of this set; here they are far more common. Calls come from the whole dose curve; as a rule, active = well fitted curve in the direction sought with a large enough effect; inconclusive = small, poorly fitted or top-dose-only effect, or another doubt; inactive = no such curve, though single readings can be large; an effect the other way counts as inactive or inconclusive. Potency is the fitted concentration of half-maximal effect.

SMILES	ATXN viability	HepG2 tox	DT40 TDP1 CPT	DT40 TDP1 no CPT	ATXN2 expr inh	TGFb inhibitor
COC(=O)c1cc(C)nc(Nc2nc(C(N)Cc3ccc(Cl)cc3)cs2)n1 (stereo not drawn)	i	-25.8%	?	?	-13.3%	-13.3%
COc1ccc2nc(N/C(N)=N/C(=S)Nc3cccc(C)c3)nc(C)c2c1	i	-22.6%	?	25.9µM*	-11.6%	-8.4%
COc1cc(/C(O)=C(\C#N)c2nc3ccccc3[nH]2)cc(OC)c1OC	i	-27.7%	?	13µM*	/	1.0%
N#C/C(=C/c1ccc(N2CCOCC2)o1)c1ccc(Cl)cc1	i	-60.4%	?	14.6µM*	-22.4%	57.8%
CCc1ccc(NC(=O)c2cc(S(=O)(=O)NC3CCCC3)ccc2F)cc1	/	-70.3%	13µM*	16.4µM*	/	?
OCCC1CN(CCCn2cccn2)CCN1C1CCCCC1 (stereo not drawn)	i	3.3%	3.5%	10.8%	-16.8%	7.7%
Cc1ccc(C(=O)c2cc([N+](=O)[O-])ccc2N2CCOCC2)cc1	?	0.2%	2.06µM*	2.06µM*	-15.1%	-1.9%
Cn1nc(C(C)(C)C)cc1C(=O)N1CCCC(c2cc(C(=O)NCc3ccccc3)no2)C1 (stereo not drawn)	i	-7.7%	20.6µM*	14.6µM*	-12.9%	7.1%
CC(C)CCNC(=O)N1CCN(S(=O)(=O)c2ccc3c(ccn3C)c2)CC1	i	-17.2%	/	/	7.1%	0.1%
CC(C)C[C@H](NC(=O)c1nc[nH]c1C(=O)NCCNC(=O)OC(C)(C)C)C(=O)CNCCNC(=O)c1[nH]cnc1C(=O)N[C@@H](C)C(=O)OC(C)(C)C	i	3.4%	23.1µM*	?	7.4%	9.4%
CC(=O)Nc1cccc(-c2ccnc3c2CC(C(=O)NCc2ccc(N(C)C)cc2)O3)c1 (stereo not drawn)	i	-28.6%	13µM*	18.4µM*	-1.9%	0.7%
BrC(=C\c1ccccc1)/C=N/Nc1ccc2nncn2n1	i	-19.2%	?	?	7.1%	4.8%
COc1cccc2cc(C(=O)N(Cc3cccs3)CC3CCCO3)c(=O)oc12 (stereo not drawn)	i	40.9%	-23.9%	0.2%	-22.0%	4.7%
Cc1ccccc1Oc1cc(NC(=O)Cn2cnc([N+](=O)[O-])c2)cc([N+](=O)[O-])c1	?	-19.9%	16.4µM*	?	/	?
CCOC(=O)N1CCc2c(sc3c2c(=O)n(Cc2ccccc2)c(=O)n3Cc2cc(C)ccc2C)C1	/	4.7%	-1.0%	7.1%	/	-12.0%
CC(C)C[C@H]1CNC(=S)N1CC1CCCN1C[C@H](CC(C)C)N1C[C@H](CC(C)C)N(CCc2ccccc2)C1=S (stereo partly drawn)	?	-38.8%	8.2µM*	5.8µM*	?	?
Oc1ccc(/C=N/NC(=S)NCc2ccco2)cc1	?	1.2%	-7.2%	-11.3%	0.8%	3.5%
Cc1nc2c(C(=O)NCc3ccc(F)cc3)c[nH]n2c(=O)c1Cl	i	-16.5%	-5.6%	-6.5%	-4.6%	0.8%
CC(C)(C)c1nn(-c2ccccc2)c2[nH]c(=O)c(CNCc3ccco3)cc12	i	-34.6%	20.6µM*	23.1µM*	?	-8.5%
CSc1nn(Cc2ccc(F)cc2)c(N)c1S(=O)(=O)c1ccc(Cl)cc1	?	14.1µM*	?	16.4µM*	?	10µM*
c1ccc(-n2nnnc2-c2cccc3ccccc23)cc1	i	-17.7%	3.66µM*	4.61µM*	-15.4%	-29.0%
CCOC(=O)c1cnc2c(ccc3ccccc32)c1Nc1cccc(C(F)(F)F)c1	i	-11.0%	-28.6%	-3.6%	3.4%	-5.2%
CN(CC(=O)NCCCN1CCOCC1)S(=O)(=O)c1ccc(F)cc1	i	2.1%	18.6%	6.7%	8.6%	5.2%
O=C1c2cccc3cccc(c23)C(=O)N1OS(=O)(=O)c1ccc(Br)cc1	i	17.0%	?	10.3µM*	-7.5%[11.3 µM]	0.2%
CC1(c2ccccc2)CC(C)(C)N(C(=O)c2cccc(Cl)c2)c2ccccc21 (stereo not drawn)	/	-22.7%	?	?	/	?
SMILES	ATXN viability	HepG2 tox	DT40 TDP1 CPT	DT40 TDP1 no CPT	ATXN2 expr inh	TGFb inhibitor
N#Cc1c[nH]n2c(NC3CCCC3)c(-c3ccc(Br)cc3)nc12	i	-32.1%	18.4µM*	23.1µM*	1.6%	-24.3%
CC(C)C[C@H](NC(=O)c1nc[nH]c1C(=O)NC(c1ccccc1)c1ccccc1)C(=O)OC(C)(C)C	?	0.1%	4.11µM*	18.4µM*	?	?
COc1ccc(-c2nc(NC(=O)C3CCN(c4nc5ccccc5o4)CC3)sc2C)cc1	i	-28.3%	16.4µM*	?	?	?
COc1ccc(S(=O)(=O)Nc2ccc(C)cc2)cc1N(C)S(=O)(=O)c1ccc(Cl)cc1	?	-49.3%	23.1µM*	18.4µM*	?	?
COc1ccc(CN(C)C(C)C(=O)Nc2ccc(S(=O)(=O)N3CCCCC3)cc2)c(OC)c1 (stereo not drawn)	i	-5.3%	?	?	-25.9%	-2.8%
N#Cc1c(NC(=O)CSc2ncccn2)oc(-c2ccccc2)c1-c1ccccc1	i	0.0%	-6.9%	-13.3%	10.9%	-12.6%
COc1cccc(C(=O)c2cn(CC(=O)NCCc3ccccc3)c3nc(C)ccc3c2=O)c1	?	-10.2%	-21.4%	?	3.5%	?
COc1ccc(-n2c(C)nnc2SCc2nc(-c3ccc(OC)c(OC)c3)no2)cc1	i	-3.6%	-24.1%	-23.3%	-5.0%	?
O=C(CSc1cccc2cccnc12)N/N=C/c1ccc(F)cc1	i	-13.7%	-8.4%	-15.7%	-33.4%	-17.2%
Nc1nc2c(c(=O)[nH]1)N(C=O)C(CNc1ccc(C(=O)N[C@@H](CCC(=O)O)C(=O)O)cc1)CN2 (stereo partly drawn)	i	/	1.8%[21.1 µM]	2.2%[21.1 µM]	/	/
COc1ccc(CNC(=O)Cn2ccc3cc(S(=O)(=O)N4CCCCCC4)ccc32)cc1OC	i	-36.4%	?	?	-20.6%	-5.9%
Cc1ccc2oc(-c3ccc(C)c(NC(=O)c4ccc(N5CCC(C)CC5)c([N+](=O)[O-])c4)c3)nc2c1	i	-93.3%	-3.8%	0.2%	15.8%	?
O=C(N/N=C/C(Cl)=C\c1ccccc1)c1ccco1	i	-10.7%	-19.6%	29.1µM*	40.2%	16.9%
O=C(Nc1nc2ccccc2n1CCOc1ccc(Cl)cc1)c1ccco1	?	-42.5%	25.9µM*	18.4µM*	?	-22.9%
COc1cc(-c2nc(-c3cccc(Cl)c3)c(-c3ccccc3)[nH]2)cc(OC)c1OC	?	-24.0%	18.4µM*	16.4µM*	-36.3%	?
CCc1cccc(C)c1NC(=O)CCOc1ccccc1	i	-27.4%	5.3%	1.6%	9.9%	-1.8%
COC(=O)c1cc2sccc2n1Cc1c(C)cc(C)cc1C	i	5.7%	2.3%	?	5.0%	7.0%
Cc1nn(Cc2ccc(Cl)cc2Cl)c(C)c1NC(=O)NC12CC3CC(CC(C3)C1)C2	i	14.9%	20.6µM*	18.4µM*	-28.9%	0.0%

Bioassay records: PubChem BioAssay, National Center for Advancing Translational Sciences (NCATS)
